# Laboratory results taken from the supplement of paper PMC3334620.
# In all, about 33,000 sequences were measured (“E-score (-0.5 to 0.5)”: median about -0.041, highest 2% from about 0.37 on). The full list was thinned out, with the highest values kept by preference.
# Biological target: T1, Ecm22 (UniProt Q05958)
# T1 sequence: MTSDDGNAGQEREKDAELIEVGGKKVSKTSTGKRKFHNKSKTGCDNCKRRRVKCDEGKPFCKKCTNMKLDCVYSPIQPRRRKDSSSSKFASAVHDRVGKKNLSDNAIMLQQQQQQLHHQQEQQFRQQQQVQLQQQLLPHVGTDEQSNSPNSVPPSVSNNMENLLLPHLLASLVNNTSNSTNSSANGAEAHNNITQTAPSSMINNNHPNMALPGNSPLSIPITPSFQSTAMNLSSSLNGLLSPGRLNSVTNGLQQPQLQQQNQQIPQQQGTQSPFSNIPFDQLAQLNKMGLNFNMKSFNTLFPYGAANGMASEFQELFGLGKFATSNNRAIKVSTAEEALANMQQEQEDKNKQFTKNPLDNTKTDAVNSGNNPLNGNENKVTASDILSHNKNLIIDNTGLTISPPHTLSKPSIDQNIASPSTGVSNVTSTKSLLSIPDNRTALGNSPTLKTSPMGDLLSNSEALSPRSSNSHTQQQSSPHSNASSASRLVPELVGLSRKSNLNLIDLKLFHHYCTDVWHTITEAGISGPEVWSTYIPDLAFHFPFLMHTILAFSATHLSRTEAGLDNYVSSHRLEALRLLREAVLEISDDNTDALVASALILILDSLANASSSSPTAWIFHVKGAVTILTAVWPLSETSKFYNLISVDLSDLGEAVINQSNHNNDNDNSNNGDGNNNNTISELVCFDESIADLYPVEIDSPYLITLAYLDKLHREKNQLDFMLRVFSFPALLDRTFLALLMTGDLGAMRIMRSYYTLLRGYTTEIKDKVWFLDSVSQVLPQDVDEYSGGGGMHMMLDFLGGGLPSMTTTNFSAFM
# Assay: PBM E-score (8-mer binding enrichment) (E-score (-0.5 to 0.5)); higher = stronger / more preferred TF binding
# Details: protein concentration: 200 nM; construct: GST-full length
# Procedure, shortened: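 PURExpress in vitro transcription/translation supplied GST-tagged yeast transcription factors, either full-length or DNA-binding domain. Applied at about 100-200 nM to universal all-10-mer Agilent arrays double-stranded by primer extension, the bound protein was detected with fluorescent anti-GST. E-scores, modified Wilcoxon-Mann-Whitney statistics, were given by the Universal PBM Analysis Suite to ungapped eight-base words pooled with their reverse complements after masliner normalisation.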
row,Sequence,PBM E-score
1,AACGTTCA,0.0914
2,AGCCTGGC,-0.142
3,AGTTCGTG,0.189
4,GCACGACC,-0.219
5,CGCGAGAG,0.233
6,GGATACGA,0.45
7,TGCGAGCA,0.238
8,CCTTACGA,0.383
9,AGCGTTCC,0.2
10,GTACGAAA,0.467
11,CATCAATG,-0.153
12,GAGCGAGA,0.377
13,ACACGGTG,-0.0453
14,AGTACCTA,-0.104
15,AATGCAGC,-0.147
16,CCTACGAG,0.339
17,GGTTACGA,0.381
18,AGTCGTAC,0.46
19,TACGAATA,0.43
20,CCTAGCCC,-0.222
21,CCTCATAG,-0.183
22,CGTTGGAG,-0.14

row,Sequence,PBM E-score
1,GAACGAGA,0.464
2,AGTGTACC,-0.059
3,TTAGGGAA,-0.0515
4,CGTCGTTC,0.479
5,CCGAGCGG,0.202
6,AGTTCTGC,0.17
7,AACGAACA,0.409
8,GACGAAGC,0.0937
9,CTGGATGC,-0.159
10,CCGAACAA,0.127
11,GAATACTA,0.141
12,ACTCGTCC,-0.139
13,ACGAGATC,0.433
14,ACATCGTC,0.0184
15,AGCCGTAT,0.315
16,CCTGTGTA,0.00294
17,CATGTACG,0.399
18,CTCGGCAA,0.106
19,CCTGTACA,-0.174
20,CGATACGA,0.454
21,ACTCGTGC,0.0518
22,CGCACGTC,0.00508

row,Sequence,PBM E-score
1,GGCCACCA,-0.161
2,CAATGACG,-0.147
3,AAACGATT,0.42
4,GGCGTATA,0.359
5,TAATCGCA,0.215
6,CGTAACGA,0.338
7,CGGCACGA,0.176
8,GCCCGTGA,-0.115
9,GACGAAAC,0.287
10,GTCTCGGA,0.242
11,GTGAACGA,0.426
12,ACACGATC,0.0695
13,CGACGACG,0.127
14,ACCTTAAC,0.0365
15,AAAAATGA,-0.0643
16,AAATACGT,0.0932
17,CCGTATAG,0.465
18,AAGAGTTC,0.00406
19,CTAAGGGA,0.0248
20,CATAGGAC,-0.091
21,ATACGACG,0.485
22,ACCCATTC,-0.0208

row,Sequence,PBM E-score
1,GACGACTA,-0.121
2,ACCGAAGT,0.207
3,AGTGTACA,-0.0734
4,AACGATCC,0.307
5,ACGTTTCA,0.107
6,CGAAACGC,0.0992
7,AGCGTTTG,0.031
8,AGTTTAAC,0.09
9,CTACTTCC,0.0408
10,AGACGATG,0.00668
11,TAAGAAGA,0.0914
12,ATCGTATC,0.418
13,CCGGAGGA,-0.171
14,GACGACAC,-0.0609
15,AAACGGCA,0.294
16,ACGAGAAA,0.375
17,AACGAAAG,0.399
18,AGCGGTGC,0.0264
19,ATCATACG,0.404
